From PubChem BioAssay (NCATS)
Inconclusive results are not listed. Unmarked numbers belong to inactive results. The source made the active and inactive calls. The call rests on the fitted dose curve; in most records, active means well fitted inhibition curve with a large enough effect; inconclusive means small, poorly fitted or top-dose-only effect; inactive means flat fitted curve, though single readings scatter.
On the % scale 0 is the no-effect control and ±100 the full control effect.

Assay: P-glycoprotein substrates identified in KB-8-5-11 adenocarcinoma cell line, qHTS therapeutic library screen (AID 1346987); further: nearly all actives have a fitted effect of over 65% in size
Conditions: KB-8-5-11 (P-gp overexpressing) viability, CellTiter-Glo, 72 h; series mostly up to 44.5 µM; activity change, negative = cytotoxicity: at the top concentration
Summary of the method: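 KB-8-5-11: colchicine-selected sub-line of KB-3-1 over-expressing P-gp; assay medium lacked colchicine. 72 h drug exposure at 37 degree C, CellTiter-Glo.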
With `CC(CCC1(O)OC2CC3C4CCC5CC(O[C@@H]6O[C@H](CO)[C@@H](O)[C@H](O)[C@H]6O[C@@H]6OC[C@@H](O)[C@H](O)[C@H]6O)C(O)CC5(C)C4CCC3(C)C2C1C)CO[C@@H]1O[C@H](CO)[C@@H](O)[C@H](O)[C@H]1O` (stereo partly drawn) the outcome was “inactive [at 9.29 µM]”. For `CC1=CC(=O)CC(C)(C)C1CCC(C)OC1OC(COC(=O)c2cc(O)c(O)c(O)c2)C(O)C(O)C1O` (stereo not drawn), the “activity change, negative = cytotoxicity” value was 1.57% [at 17.3 µM]. With `CCC[C@@H]1C[C@@H](C(=O)N[C@@H]([C@H]2O[C@H](SC)[C@H](O)[C@@H](O)[C@@H]2O)[C@@H](C)O)N(C)C1` the “outcome” value was “inactive”. In the case of `OC[C@H]1O[C@@H](Oc2cc(O)cc(/C=C/c3ccc(O)cc3)c2)[C@H](O)[C@@H](O)[C@@H]1O`, the “activity change, negative = cytotoxicity” value is reported as 9.73%. With `CC(/C=C/C1(O)C(C)CC(O)CC1(C)C)OC1OC(CO)C(O)C(O)C1O` (stereo not drawn) the “activity change, negative = cytotoxicity” value was 0.557%. With `C=C1CC23CC1(O)CCC2C1=CC2OC(=O)C(C)(C2O)C1C3C(=O)O` (stereo not drawn) the “activity change, negative = cytotoxicity” value was 4.79%. For `Cc1c(N2C(=O)c3ccc(C(=O)O)cc3C2=O)c(=O)n(-c2ccccc2)n1C`, the “outcome” value was “inactive”. In the case of `c1ccc(Nc2nc3c(s2)CCCc2[nH]ncc2-3)nc1`, the “activity change, negative = cytotoxicity” value is reported as 2.92%.
